Source: PubChem BioAssay AID743101 (Vanderbilt Specialized Chemistry Center, 2013)
Calls of active or inactive are those of the source.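 How the source made its calls: active means calcium signal above 60% of the peak acetylcholine response at the M5 receptor, called a positive modulator; inactive means the rest.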

Molecular target: Muscarinic acetylcholine receptor M4 (Homo sapiens) (UniProt P08173)
Assay: human M4 receptor activity of M5 PAM candidates, counter-screen for M5 PAM project, cell-based, CHO-K1 hM4/Gqi5, Fluo-4 calcium flux, ACh EC20 (AID 743101)
Conditions: Fluo-4, ACh EC20, at 30 µM (top of the series)

Muscarinic acetylcholine receptor M4 (Homo sapiens), sequence (P08173 whole entry, looked up): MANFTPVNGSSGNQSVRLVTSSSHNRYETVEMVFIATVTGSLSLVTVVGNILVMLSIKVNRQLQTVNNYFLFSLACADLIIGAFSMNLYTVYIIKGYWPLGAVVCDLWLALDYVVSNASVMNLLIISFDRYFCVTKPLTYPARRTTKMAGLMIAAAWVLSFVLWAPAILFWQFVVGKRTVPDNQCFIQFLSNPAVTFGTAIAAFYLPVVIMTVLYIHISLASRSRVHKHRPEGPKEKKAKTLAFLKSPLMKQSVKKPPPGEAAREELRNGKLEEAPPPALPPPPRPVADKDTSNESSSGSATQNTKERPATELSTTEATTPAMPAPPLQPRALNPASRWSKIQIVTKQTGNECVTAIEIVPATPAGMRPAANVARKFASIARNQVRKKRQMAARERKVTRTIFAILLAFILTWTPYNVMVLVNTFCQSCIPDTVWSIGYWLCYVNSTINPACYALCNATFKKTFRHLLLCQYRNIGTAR

| Compound | outcome |
| --- | --- |
| CCN(Cc1ccccc1C(F)(F)F)C(=O)C1CCN(S(=O)(=O)c2ccc3[nH]ncc3c2)CC1 | inactive |
| CCN(Cc1ccccc1)C(=O)C1CCN(S(=O)(=O)c2ccc3[nH]ncc3c2)CC1 | inactive |
| CCN(C(=O)C1CCN(S(=O)(=O)c2ccc3[nH]ncc3c2)CC1)[C@H](C)c1ccccc1 | inactive |
| CCN(Cc1ccccc1)C(=O)C1CCN(S(=O)(=O)c2ccc3c(c2)OCCO3)CC1 | inactive |
| CCN(C(=O)C1CCN(S(=O)(=O)c2ccc(-n3cccn3)cc2)CC1)[C@H](C)c1ccccc1 | inactive |
| CCN(Cc1ccccc1Cl)C(=O)C1CCN(S(=O)(=O)c2ccc3[nH]ncc3c2)CC1 | inactive |
| CCN(Cc1ccccc1C(F)(F)F)C(=O)C1(F)CCN(S(=O)(=O)c2ccc3[nH]ncc3c2)CC1 | inactive |
| CCN(Cc1ccccc1)C(=O)C1CCN(S(=O)(=O)c2ccc3cn[nH]c3c2)CC1 | inactive |
| CCN(C(=O)C1CCN(S(=O)(=O)c2ccc(OC)cc2)CC1)[C@H](C)c1ccccc1 | inactive |
| CCCN(Cc1ccccc1C(F)(F)F)C(=O)C1CCN(S(=O)(=O)c2ccc3[nH]ncc3c2)CC1 | inactive |
| CCN(Cc1ccccc1C(F)(F)F)C(=O)C1CCN(S(=O)(=O)c2ccc3cn[nH]c3c2)CC1 | inactive |
